According to PubChem BioAssay (NCI):
The panel holds about 83,000 compounds, 20% with a hit somewhere; the sample as a whole holds those more often.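 Cells were grown in 96-well plates and exposed to the test compound at a single concentration for 48 hours; results are reported as percent growth, with values below 10 considered active.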 Active and inactive are the calls of the source. Where a SMILES comes first, the peptide text is derived from it. Bridges are numbered along the chain shown (N, C = ends). [ ]: non-standard residue; d: D form. The star is where a group is joined. ξ: configuration not given here. ξNMePhe(4-NMe2) = CNC(Cc1ccc(N(C)C)cc1)C(=O)O; Picolinoyl(3-OH) = O=C(c1ncccc1O)*; ξPip(4-oxo) = O=C1CCNC(C(=O)O)C1; Phg = N[CH](C(=O)O)c1ccccc1; Abu = CC[CH](N)C(=O)O

Tested on: UO-31 renal
Assay: NCI-60 one-dose screen, 48 h (100 = growth as untreated, 0 = no growth, -100 = all killed)
Details: 10 µM

Row | SMILES | growth
1 | CC1=CC(=O)c2ccccc2C1=O | 70% (inactive)
2 | CCOC(=O)C(O)C(O)C(=O)OCC (stereo not drawn) | 97.1% (inactive)
3 | Oc1ccc(Cc2ccccc2)c2cccnc12 | -14.4% (active)
4 | CC1CCCC(CC(N)=O)CC1 (stereo not drawn) | 91% (inactive)
5 | COc1cc(C(N)=O)cc(OC)c1OC | 82.5% (inactive)
6 | Cc1ccc(/C(C#N)=C/c2ccc3c(c2)OCO3)cc1 | 64.3% (inactive)
7 | O=C(O)C(Cc1ccccc1)C(=O)O | 91.6% (inactive)
8 | O=C1N(C[P+](c2ccccc2)(c2ccccc2)c2ccccc2)CCCN1C[P+](c1ccccc1)(c1ccccc1)c1ccccc1 | 87.1% (inactive)
9 | N/N=C(/Cc1ccccc1)NNC(N)=S | 81.4% (inactive)
10 | COc1ccc(C)cc1OC | 89.8% (inactive)
11 | O=[N+]([O-])c1cccc(N=Nc2ccc(O)cc2O)c1 | 57.3% (inactive)
12 | CC1=NN(c2ccccc2)C(=O)/C1=C\N1CC(=O)NC1=S | 92% (inactive)
13 | CC1(O)CCCCC1O (stereo not drawn) | 79.3% (inactive)
14 | CC1(C)/C(=C\CO)C2CCC1C2 (stereo not drawn) | 78.5% (inactive)
15 | CCCCCCCCCCCCCCCCC1CC(=O)OC1=O (stereo not drawn) | 93.5% (inactive)
16 | S=c1nn[nH]c2ccccc12 | 67.1% (inactive)
17 | NC(=O)NC(=O)c1ccc(Cl)cc1 | 77% (inactive)
18 | CC1=C(/C=C/C(C)=C/C=C/C(C)=C/CO)C(C)(C)CCC1 | 87.3% (inactive)
19 | Cn1cnc2nc(Cl)nc(Cl)c21 | 45.2% (inactive)
20 | CC1(C)N=C(N)N=C(N)N1c1ccc(Cl)cc1 | 85.9% (inactive)

Row | SMILES | growth
21 | O=C(/C=C\c1ccc(O)cc1)c1ccccc1 | 67.8% (inactive)
22 | CO[C@H]1C[C@@H]2CC[C@@H](C)[C@@](O)(O2)C(=O)C(=O)N2CCCC[C@H]2C(=O)O[C@H]([C@H](C)C[C@@H]2CC[C@@H](O)[C@H](OC)C2)CC(=O)[C@H](C)C=C(C)[C@@H](O)[C@@H](OC)C(=O)[C@H](C)C[C@H](C)/C=C/C=C/C=C1C | 26.3% (inactive)
23 | C/C(O)=C(\C=N\C(N)=S)C(=O)Nc1ccccc1 | 91.5% (inactive)
24 | CCS(=O)(=O)c1cc(=O)[nH]c(=O)[nH]1 | 90.1% (inactive)
25 | CCCNC(=O)c1ccc(S(N)(=O)=O)cc1 | 107% (inactive)
26 | CC(C)(O)C#CC#CC(C)(C)O | 99.1% (inactive)
27 | CCC1NC(=O)C(NC(=O)c2ncccc2O)C(C)OC(=O)C(c2ccccc2)NC(=O)C2CC(=O)CCN2C(=O)C(Cc2ccc(N(C)C)cc2)N(C)C(=O)C2CCCN2C1=O (stereo not drawn) (tested in a mixture with another compound) ({Picolinoyl(3-OH)}-T[Abu]P[ξNMePhe(4-NMe2)][ξPip(4-oxo)][Phg]; ester 1-C; configuration not given here) | 90.8% (inactive)
28 | NNc1ccccc1C(=O)O | 87.9% (inactive)
29 | [O-][N+](=Nc1cccc(Cl)c1)c1cccc(Cl)c1 | 72.8% (inactive)
30 | O=C(O)C(O)c1ccccc1 (stereo not drawn) | 84.5% (inactive)
31 | CC(=O)Nc1ccc(NC(C)=O)c2c1C(=O)c1ccccc1C2=O | 59.5% (inactive)
32 | COc1cc2c3c(n(C)c(=O)c2cc1OC)-c1cc2c(cc1C3=O)OCO2 | 32.6% (inactive)
33 | CCN(CC)CCCC(C)Nc1ccnc(/C=C/c2ccc(Cl)cc2)c1 (stereo not drawn) | -48.5% (active)
34 | O=C1c2ccccc2C(=O)c2c1ccc(C(=O)O)c2[N+](=O)[O-] | 85.1% (inactive)
35 | O=[N+]([O-])c1ccccc1N=Nc1ccc(O)cc1O | 66.3% (inactive)
36 | O=C1C=C(O)C(=O)C=C1O | 79.2% (inactive)
37 | N#CCCN(CCCN1CCOCC1)CN1C(=O)c2ccccc2C1=O | 77.2% (inactive)
38 | C/C=C/CC(C)C(O)C1C(=O)NC(CC)C(=O)N(C)CC(=O)N(C)C(CC(C)C)C(=O)NC(C(C)C)C(=O)N(C)C(CC(C)C)C(=O)NC(C)C(=O)NC(C)C(=O)N(C)C(CC(C)C)C(=O)N(C)C(CC(C)C)C(=O)N(C)C(C(C)C)C(=O)N1C (stereo not drawn) | 24.1% (inactive)
39 | Cc1cc(=O)cc(C)n1-c1ccccc1 | 90% (inactive)

Tested on: TK-10 renal
Assay: as above
Details: 10 µM unless noted

Row | SMILES | growth
40 | CC1=CC(=O)c2ccccc2C1=O | 124% (inactive)
41 | CCOC(=O)C(O)C(O)C(=O)OCC (stereo not drawn) | 102% (inactive)
42 | Oc1ccc(Cc2ccccc2)c2cccnc12 | 9.22% (active)
43 | CC1CCCC(CC(N)=O)CC1 (stereo not drawn) | 94.2% (inactive)
44 | COc1cc(C(N)=O)cc(OC)c1OC | 111% (inactive)
45 | Cc1ccc(/C(C#N)=C/c2ccc3c(c2)OCO3)cc1 | 80.8% (inactive)
46 | O=C(O)C(Cc1ccccc1)C(=O)O | 105% (inactive)
47 | O=C1N(C[P+](c2ccccc2)(c2ccccc2)c2ccccc2)CCCN1C[P+](c1ccccc1)(c1ccccc1)c1ccccc1 | 106% (inactive)
48 | N/N=C(/Cc1ccccc1)NNC(N)=S | 118% (inactive)
49 | COc1ccc(C)cc1OC | 104% (inactive)
50 | O=[N+]([O-])c1cccc(N=Nc2ccc(O)cc2O)c1 | 65.7% (inactive)
51 | CC1=NN(c2ccccc2)C(=O)/C1=C\N1CC(=O)NC1=S | 122% (inactive)
52 | CC1(O)CCCCC1O (stereo not drawn) | 125% (inactive)
53 | CC1(C)/C(=C\CO)C2CCC1C2 (stereo not drawn) | 89.7% (inactive)
54 | CCCCCCCCCCCCCCCCC1CC(=O)OC1=O (stereo not drawn) | 107% (inactive)
55 | S=c1nn[nH]c2ccccc12 | 109% (inactive)
56 | NC(=O)NC(=O)c1ccc(Cl)cc1 | 100% (inactive)
57 | CC1=C(/C=C/C(C)=C/C=C/C(C)=C/CO)C(C)(C)CCC1 | 111% (inactive)
58 | Cn1cnc2nc(Cl)nc(Cl)c21 | 4.15% (active)
59 | CC1(C)N=C(N)N=C(N)N1c1ccc(Cl)cc1 | 69.7% (inactive)

Row | SMILES | growth
60 | O=C(/C=C\c1ccc(O)cc1)c1ccccc1 | 95.2% (inactive)
61 | CO[C@H]1C[C@@H]2CC[C@@H](C)[C@@](O)(O2)C(=O)C(=O)N2CCCC[C@H]2C(=O)O[C@H]([C@H](C)C[C@@H]2CC[C@@H](O)[C@H](OC)C2)CC(=O)[C@H](C)C=C(C)[C@@H](O)[C@@H](OC)C(=O)[C@H](C)C[C@H](C)/C=C/C=C/C=C1C | 71.7% (inactive)
62 | C/C(O)=C(\C=N\C(N)=S)C(=O)Nc1ccccc1 | 124% (inactive)
63 | CCS(=O)(=O)c1cc(=O)[nH]c(=O)[nH]1 | 102% (inactive)
64 | CCCNC(=O)c1ccc(S(N)(=O)=O)cc1 | 119% (inactive)
65 | CC(C)(O)C#CC#CC(C)(C)O | 95.6% (inactive)
66 | CCC1NC(=O)C(NC(=O)c2ncccc2O)C(C)OC(=O)C(c2ccccc2)NC(=O)C2CC(=O)CCN2C(=O)C(Cc2ccc(N(C)C)cc2)N(C)C(=O)C2CCCN2C1=O (stereo not drawn) (tested in a mixture with another compound) ({Picolinoyl(3-OH)}-T[Abu]P[ξNMePhe(4-NMe2)][ξPip(4-oxo)][Phg]; ester 1-C; configuration not given here) | 91% (inactive)
67 | NNc1ccccc1C(=O)O | 110% (inactive)
68 | [O-][N+](=Nc1cccc(Cl)c1)c1cccc(Cl)c1 | 108% (inactive)
69 | O=C(O)C(O)c1ccccc1 (stereo not drawn) | 103% (inactive)
70 | CC(=O)Nc1ccc(NC(C)=O)c2c1C(=O)c1ccccc1C2=O | 92.6% (inactive)
71 | COc1cc2c3c(n(C)c(=O)c2cc1OC)-c1cc2c(cc1C3=O)OCO2 | 101% (inactive)
72 | CCN(CC)CCCC(C)Nc1ccnc(/C=C/c2ccc(Cl)cc2)c1 (stereo not drawn) | -38.8% (active)
73 | O=C1c2ccccc2C(=O)c2c1ccc(C(=O)O)c2[N+](=O)[O-] | 109% (inactive)
74 | O=[N+]([O-])c1ccccc1N=Nc1ccc(O)cc1O | 140% (inactive)
75 | O=C1C=C(O)C(=O)C=C1O | 102% (inactive)
76 | N#CCCN(CCCN1CCOCC1)CN1C(=O)c2ccccc2C1=O | 103% (inactive)
77 | C/C=C/CC(C)C(O)C1C(=O)NC(CC)C(=O)N(C)CC(=O)N(C)C(CC(C)C)C(=O)NC(C(C)C)C(=O)N(C)C(CC(C)C)C(=O)NC(C)C(=O)NC(C)C(=O)N(C)C(CC(C)C)C(=O)N(C)C(CC(C)C)C(=O)N(C)C(C(C)C)C(=O)N1C (stereo not drawn) | 31.3% (inactive)
78 | Cc1cc(=O)cc(C)n1-c1ccccc1 | 96.3% (inactive)
